The list is not random: actives were taken first. Their share in the collection is about 4.7%.
TIM10 inh: growth inhibitors of TIM10 yeast strain | inhibition, % at 10 µM | S. cerevisiae TIM10 strain growth, BacTiter-Glo luminescence, 24 h | 1.4% of 330,000 active;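 active = inhibition of 40% or more at the single tested concentration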;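 note: wild-type TIM10 isogenic control strain grown at permissive 25 °C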
Calb FLC: C. albicans growth modulation with fluconazole | C. albicans CaCi-2 (fluconazole-resistant clinical isolate) + fluconazole, Alamar Blue growth, 48 h | growth inhibition, % (test concentration not listed) | 0.57% of 300,000 active;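 active = growth inhibition above about 58% in most replicates, limit read from the data, passing the limit was not always enough; inconclusive = exactly half the replicates above a set limit; inactive = most replicates below a set limit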;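 note: all wells also contain fluconazole at 8 µg/ml as a sub-toxic cotreatment; 0% = median of DMSO wells and 100% = median of geldanamycin control wells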
SKKanGAS inh: inhibitors of SKKanGAS S. pyogenes growth in kanamycin (SK-promoter or general growth effect) | BacTiter-Glo, 6 h | inhibition, % at 7.5 µM | 1.3% of 300,000 active | AID 1662;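 active = mean replicate score, as percent of positive control median, at least 50; inconclusive = mean below 50 but one replicate at or above 50; inactive = mean and every replicate below 50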;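 note: strain carries kanamycin resistance gene driven by streptokinase promoter and grows in 40 µg/ml kanamycin; loss of luminescence reflects streptokinase promoter inhibition or plain growth inhibition; 0% = median of DMSO wells and 100% = positive control at its reference dose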
tim10-1 inh: tim10-1 yeast growth inhibition; S. cerevisiae tim10-1 ts strain growth, BacTiter-Glo, 24 h; inhibition, % at 20 µM; 2.2% of 330,000 active; AID 463190;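 active = inhibition of at least 40%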;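 note: mutant grown at 25 °C; 0% = DMSO wells with yeast and 100% = wells holding no yeast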
tim23-1 inh: tim23-1 yeast growth inhibition | inhibition, % at 20 µM | S. cerevisiae tim23-1 growth, BacTiter-Glo luminescence, 24 h | 1.3% of 330,000 active;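 active = growth inhibition of the mutant yeast at or above 50%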;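 note: temperature-sensitive mutant grown at 25 °C; plate controls were DMSO-treated mutant yeast for no effect and medium wells lacking yeast for full effect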
PfHsp90 yeast 2: growth inhibition of yeast expressing Plasmodium Hsp90 | S. cerevisiae expressing PfHsp90, BacTiter-Glo ATP, 48 h; yeast lacking PDR1 and PDR3 efflux regulators | inhibition, % at 9.4 µM | 0.32% of 310,000 active | AID 504621;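 active = every replicate shows inhibition above about 80%, whatever the replicate mean, limit read from the data; inconclusive = mean inhibition reaches the set limit but some replicate falls short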;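 note: 0% = DMSO neutral controls and 100% = 20 µM radicicol positive controls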
tim10 confirm: TIM10 yeast growth inhibition, confirmed | S. cerevisiae tim10 strain growth, BacTiter-Glo luminescence, 24 h | inhibition, % at 10 µM | 63% of 4,600 active | shares compounds with TIM10 inh;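 active = inhibition of yeast growth at or above a set limit in either of two replicates at 10 µM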;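 note: this counterscreen used the strain with wild-type TIM10; 0% = yeast with DMSO and 100% = medium wells lacking yeast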
Numbers without * were called inactive; ? = inconclusive; / = not tested or not shown.

SMILES	TIM10 inh	Calb FLC	SKKanGAS inh	tim10-1 inh	tim23-1 inh	PfHsp90 yeast 2	tim10 confirm
Cc1cc(=O)n(C(C)Cc2ccccc2)n1C(C)Cc1ccccc1 (stereo not drawn)	/	/	/	/	/	32	/
CCOc1ccc(OCCSc2ccc(S(=O)(=O)N3CCN(C)CC3)cn2)cc1	46*	/	/	38	50	-1	52*
COc1ccc(-c2n[nH]c(=S)n2C2CCCCC2)cc1	43*	-6	-5	27	24	5	32*
C/C(=N\NC(=S)Nc1ccc(F)cc1)c1ccc2c(c1)OCCO2	44*	3	3	35	38	0	51*
CC(C)(C)N(Cc1ccccc1)C(=O)CN1C(=O)NC2(CCCCCC2)C1=O	4	/	/	11	18	8	/
N#CC1=C(N)SC(N)=C(C#N)C1CCc1ccccc1	70*	-3	11	30	33	-1	-14
CN(C)CCCN(C(=O)c1cc(-c2cccs2)nc2ccccc12)c1nc2ccc(F)cc2s1	49*	-6	11	32	13	/	32*
COc1ccc(C=C2C(=O)c3ccccc3C2=O)cc1O	36	0	6	34	40	-18	/
COc1ccc(CNC(=S)NC(C)CCc2ccccc2)cc1 (stereo not drawn)	53*	-33	-7	32	10	0	21
Cc1ccc(C(=O)NNC(=O)c2ccc(S(=O)(=O)N(C)c3ccccc3)cc2)cc1	-1	/	/	3	19	8	/
CC(C)c1c(C(=O)N/N=C/c2ccc(OCc3ccccc3)cc2)nnn1-c1nonc1N	10	1	8	12	10	-10	/
O=C(Nc1cccc(O)c1)c1ccccc1	40*	-2	2	16	26	7	-10
CCCn1c(O)c(/C=C2\C=NN=C2c2ccccc2)sc1=S	42*	21	3	39	8	/	24
O=C(Nc1cc(Sc2ccccn2)cc([N+](=O)[O-])c1)c1ccc(Cl)cc1	2	0	38	2	2	-15	/
Clc1ccc2c(c1)C(N1CCNCC1)Cc1ccccc1S2 (stereo not drawn)	48*	/	17	22	4	0	-40
O=C(/C=C/c1ccccc1)Nc1ccc(C(=O)N2CCCCC2)cc1	48*	40	1	34	17	21	26
Cc1ccc(NC(=S)NC(=O)C2CCCC2)c(Br)c1	41*	/	/	27	45	-24	35*
CSc1ccc(CNC(=O)C2CCC(=O)N(CCc3cccc(F)c3)C2)cc1 (stereo not drawn)	1	6	-4	-15	1	-3	/
CCc1ccc(N(C(=O)c2csnn2)C(C(=O)NC(C)(C)CC)c2cccnc2)cc1 (stereo not drawn)	1	3	0	2	13	0	/
Cc1nc(N2CCOCC2)c2c(C)c(C(=O)Nc3ccccc3Cl)sc2n1	-9	-3	0	-3	-16	-5	/
CC1CN(CCc2ccccc2)c2nc3c(c(=O)n(C)c(=O)n3C)n2C1 (stereo not drawn)	7	-29	2	15	13	8	/
COc1cccc(N2CCN(C(=O)C3CCN(S(=O)(=O)c4ccc5c(c4)CC(C)N5C(C)=O)CC3)CC2)c1 (stereo not drawn)	-5	0	-2	9	3	-1	/
O=C(Nc1cccnc1)c1ccc([N+](=O)[O-])s1	56*	/	/	14	44	-1	53*
Cc1c(C)c(C)c2[nH]c(-c3ccc4c(c3)OCO4)nc2c1C	82*	-13	-3	26	46	19	87*
Cc1ccc(-n2nnc3c(=O)oc4ccccc4c32)cc1	77*	-22	-1	12	47	-13	91*
SMILES	TIM10 inh	Calb FLC	SKKanGAS inh	tim10-1 inh	tim23-1 inh	PfHsp90 yeast 2	tim10 confirm
O=C(COC(=O)c1ccc([N+](=O)[O-])s1)Nc1ccc(F)cc1	74*	/	/	-34	37	-8	77*
Cc1ccc(S(=O)(=O)NCCSc2nnnn2-c2cc(C)ccc2C)cc1	45*	-14	-4	30	24	-4	9
N=c1oc2ccc3ccccc3c2cc1C(N)=S	42*	8	-10	20	42	14	39*
COc1ccc(NC(=O)/C(C#N)=C/c2ccc(Sc3nncn3C)c([N+](=O)[O-])c2)cc1	54*	13	-6	30	47	-5	29
CCCc1c(C)c(C#N)c2nc3ccccc3n2c1NCCCN1CCOCC1	-7	50	0	21	3	/	/
CCOc1ccc(S(=O)(=O)N2CCCCC2)cc1NS(=O)(=O)c1cccs1	16	/	/	13	4	7	/
O=C(O)CC1(CC(=O)Nc2ccccc2Br)CCCC1	-15	-4	-3	15	6	-15	/
O=C(COC(=O)/C=C/c1ccc([N+](=O)[O-])cc1)Nc1ccc(F)cc1	7	/	/	20	16	-24	/
O=C(Cn1cnc([N+](=O)[O-])n1)c1ccc(O)c(O)c1	12	-13	2	3	-2	-2	/
COc1ccc(NC(=O)COC(=O)C2CC2)cc1S(=O)(=O)N1CCCCC1	-6	/	/	-3	5	-7	/
COc1ccccc1NC(=S)N(Cc1ccc(C)cc1)Cc1cccnc1	47*	-7	12	38	29	14	15
O=C1c2ccccc2C(=O)N1SC1CCCCC1	65*	-2	-1	33	10	106*	83*
Cc1oc2c(c(=O)c1C)C(=O)CC(c1ccccc1)C2 (stereo not drawn)	10	-2	-1	8	20	/	/
Cn1c(SCC(=O)N2CCc3ccccc3C2)nnc1-c1cccs1	-5	0	-10	33	5	/	/
CCOc1ccc(Oc2ccc(NS(=O)(=O)c3cc(C(=O)O)ccc3Cl)cc2)cc1	8	/	/	8	7	-3	/
Cc1cc(/C=C2\SC(=S)N(C)C2=O)c(C)n1-c1ccc(O)cc1	74*	4	65*	34	28	96*	91*
Cc1csc(NC(=O)CSc2nc(=O)[nH]c3c2CCCC3)n1	-9	-8	-2	15	11	-7	/
S=c1[nH]nc(C2CCCCC2)n1/N=C/c1ccc(Br)cc1	23	6	4	33	11	-11	/
N=C1N(/N=C/c2ccccc2)C(=Nc2ccccc2)C(=S)N1c1ccccc1	57*	11	22	36	47	17	35*
Cc1cnc(C(=O)OC(C(=O)Nc2cc(C(F)(F)F)ccc2Cl)c2ccccc2)cn1 (stereo not drawn)	98*	14	6	28	29	-3	19
CCN(CC)c1ccc(C(=S)NC2CCCCC2)cc1	46*	-7	0	32	24	-1	28

High-throughput results (PubChem)
